Our source for the max activity values is PubChem BioAssay AID1259418 (Broad Institute, 2018).

The campaign covered roughly 3,400 compounds. About 840 (25%) were called active. Not shown: some 11% with an inconclusive outcome.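 The calls were made as follows: active = fitted half-maximal concentration of signal decrease at or below twice the sample's top tested concentration; inconclusive = flat curve between -70 and -30 percent, or poor fit; inactive = flat within 30 percent, signal rise, or potency above limit.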 These entries were drawn from the full list. Potency and affinity values are given separately.

This assay can be described thus: T. gondii growth inhibition with IFN-gamma, dose response, cell-based, ME49Luc, HeLa, luciferase, 72 h (AID 1259418). The settings on record: T. gondii ME49Luc in IFN-y HeLa, active compounds read low, -100% = high-dose IFN-γ control wells; at 19.5 µM unless noted.
With `Cc1cccc(C2=NC3(CCN(CC(=O)Nc4ccc(F)cc4F)CC3)NC2=O)c1`, the max activity was -4.98% [at 0.68 µM] (inactive).

Consider `COc1cccc(CC(=O)Nc2ccc(-c3nc(-c4ccc(C)cc4C)co3)cc2)c1`, for which the max activity is -8.08% [at 1.35 µM] (inactive).

With `CCn1cc(CN2CCCC2c2cc(C(C)C)no2)c2cc(OC)ccc21` (stereo not drawn), the max activity is 5.61% [at 0.16 µM] (inactive).

Regarding `CCOC(=O)Cn1cc(CN2CCCC2c2c(C)noc2CC)c2ccccc21` (stereo not drawn), the max activity was 12.1% [at 0.16 µM] (inactive).

As to `CCn1cc(CN2CCCC2c2cc(C(C)C)on2)c2ccccc21` (stereo not drawn), the max activity was 8.42% [at 0.16 µM] (inactive).

On to `COC(=O)Cn1cc(CN2CCCC2c2cc(C(C)C)no2)c2cc(OC)ccc21` (stereo not drawn), for which the max activity is 18.8% [at 0.35 µM] (inactive).

`COc1ccc(CC(=O)N2CCC3(CC2)Nc2ccc(C)c(C)c2-n2cccc23)cc1`: the max activity was 9.26% [at 0.68 µM] (inactive).

Turning to `COc1ccccc1NC(=O)N1CCc2nc(-c3ccc(C)cc3)sc2C1`, the max activity is 44.9% (inactive).

On to `Cc1ccccc1-c1nc(CN2CCN(C(=O)Nc3ccc(Cl)cc3)CC2)c(C)o1`, for which the max activity is -10.3% [at 0.35 µM] (inactive).

For `Cc1nc(N2CCCC2)nc2c1CCN(C(=O)c1ccoc1C)CC2`, the max activity is -9.94% [at 0.3 µM] (inactive).

Take `CN(C)c1nc(N2CCOCC2)nc2c1CN(Cc1cccs1)CC2`: the max activity is 13.4% [at 5 µM] (inactive).

As for `CCOc1ccc(-c2nc3c(s2)CN(C(=O)Nc2cc(C)ccc2OC)CC3)cc1`, the max activity was 14.6% (inactive).

In the case of `COc1ccc(OCC(=O)N2CCC(C(=O)NCCc3csc(-c4ccccc4)n3)CC2)cc1`, the max activity is 12.9% (inactive).

On to `COc1ccc(-c2nc3c(s2)CN(S(=O)(=O)c2ccc(NC(C)=O)cc2)CC3)cc1`, for which the max activity was 17.2% [at 10 µM] (inactive).

Consider `CCCCCNC(=O)CCC1Nc2c3ccccc3nc(=S)n2C1=O` (stereo not drawn), for which the max activity is 12.1% [at 5 µM] (inactive).

Regarding `Cc1ccccc1C(=O)N1CCC(C(=O)NCCc2csc(-c3ccccc3)n2)CC1`, the max activity is 23.4% [at 1.35 µM] (inactive).

Turning to `O=C(NCCc1csc(-c2ccccc2)n1)C1CCN(C(=O)c2cccc(Cl)c2)CC1`, the max activity was 7.04% [at 0.68 µM] (inactive).

For the compound `O=C(NCCc1csc(-c2ccccc2)n1)C1CCN(C(=O)c2ccc(F)c(F)c2)CC1`, the max activity is 18% [at 5 µM] (inactive).

Turning to `O=C(NCCc1csc(-c2ccccc2)n1)[C@H]1CCCN1C(=O)c1ccccc1Br`, the max activity was -16.7% [at 0.16 µM] (inactive).

For the compound `CCOc1ccccc1C(=O)N1CCC(C(=O)NCCc2csc(-c3ccccc3)n2)CC1`, the max activity was -11.4% [at 5 µM] (inactive).

`Cc1nc(CCNC(=O)C2CCN(C(=O)c3ccccc3Cl)CC2)cs1`: the max activity was -5.21% [at 1.35 µM] (inactive).

With `O=C(Nc1ccc(-c2nc(-c3ccccc3)co2)cc1)Nc1cccc(Br)c1`, the max activity is 8.78% [at 10 µM] (inactive).

Take `CCOC(=O)CSc1nc(Nc2ccc(F)c(F)c2)c2ccccc2n1`: the max activity was -35.1% [at 0.35 µM] (inactive).

Turning to `COc1cc(Nc2nc(SCc3ccc(Cl)cc3)nc3ccccc23)cc(OC)c1`, the max activity is 21% [at 5 µM] (inactive).

On to `Fc1ccc(CSc2nc(Nc3ccc(F)c(F)c3)c3ccccc3n2)cc1`, for which the max activity is 9.75% [at 1.35 µM] (inactive).

As to `Fc1ccc(Nc2nc(SCc3ccccc3Cl)nc3ccccc23)cc1`, the max activity is 17.7% [at 0.68 µM] (inactive).

In the case of `Fc1ccc(Nc2nc(SCc3cccc(Cl)c3)nc3ccccc23)cc1`, the max activity is -13.6% [at 1.35 µM] (inactive).

For `COc1ccc(CNc2nc(SCc3ccc(F)cc3)nc3ccccc23)cc1`, the max activity is 10.3% (inactive).

In the case of `COc1ccc(-c2noc(C3CCCN3C(=O)c3sc(C)nc3C)n2)cc1` (stereo not drawn), the max activity was 11.1% [at 0.35 µM] (inactive).

With `COc1ccc(CNC(=O)CCC2N=C3c4ccccc4N=C(SCc4cc(=O)n5ccccc5n4)N3C2=O)cc1` (stereo not drawn), the max activity was 14.6% [at 1.35 µM] (inactive).

Take `Cc1csc(-c2csc(S(=O)(=O)N3CCC(Cc4ccccc4)CC3)c2)n1`: the max activity is -14% [at 0.35 µM] (inactive).

With `O=C(CCC1Nc2c3ccccc3nc(=S)n2C1=O)NCc1ccc(F)cc1` (stereo not drawn), the max activity is 21.3% (inactive).

In the case of `Cc1cccc(-c2nc(CSc3nc4c(c(=O)[nH]3)CN(Cc3ccc(F)cc3)CC4)c(C)o2)c1`, the max activity was 16.6% [at 0.16 µM] (inactive).

`CSc1ccc(-c2noc(-c3nnn(Cc4nc(-c5ccccc5)oc4C)c3C)n2)cc1`: the max activity is 13.9% (inactive).

Regarding `COc1ccc(S(=O)(=O)Nc2ccc(-c3nc(-c4ccc(C)c(C)c4)co3)cc2)cc1`, the max activity was 54.5% [at 10 µM] (inactive).

Consider `CCn1nnc2c(NCCn3ccc4ccccc43)ncnc21`, for which the max activity was -27.3% (inactive).

Turning to `Cc1nc(-c2cc(S(=O)(=O)N3CCC(C)CC3)c(C)s2)sc1C`, the max activity is -8.09% [at 0.68 µM] (inactive).

Regarding `Cc1nc(-c2cc(S(=O)(=O)NCCN3CCC(C)CC3)c(C)s2)sc1C`, the max activity is 16.1% [at 0.35 µM] (inactive).

For the compound `COc1ccc(NC(=O)Nc2ccc(-c3nc(-c4ccc(C)cc4)co3)cc2)cc1OC`, the max activity is -10.2% [at 1.35 µM] (inactive).

Take `COc1ccc(CC(=O)N2CCC3(CC2)Nc2cc(F)ccc2-n2cccc23)cc1`: the max activity is 9.99% [at 0.16 µM] (inactive).

Turning to `Cc1ccc(-c2coc(-c3ccc(NS(=O)(=O)c4ccc(Br)cc4)cc3)n2)cc1C`, the max activity was 22% [at 0.68 µM] (inactive).

With `CN1C(=O)c2cc(NC(=O)Cc3cccs3)ccc2OC[C@@H]2O[C@H](CC(=O)N[C@@H]3CCN(Cc4ccccc4)C3)CC[C@@H]21`, the max activity was 12.6% [at 0.6 µM] (inactive).

As for `CN1C(=O)c2cc(NC(=O)Cc3cccs3)ccc2OC[C@@H]2O[C@H](CC(=O)N[C@H]3CCN(Cc4ccccc4)C3)CC[C@@H]21`, the max activity is 21.7% (inactive).

For the compound `Cc1ccc(-c2coc(-c3ccc(NC(=O)Nc4ccccc4)cc3)n2)c(C)c1`, the max activity is 15.7% [at 0.16 µM] (inactive).

For the compound `Cc1ccc(N2CCN(C(=O)c3ccc(-c4csc(C5CC5)n4)cc3)CC2)c(C)c1`, the max activity was 4.42% (inactive).

`COc1cc(NC(=O)Nc2ccc(-c3nc(-c4ccccc4)co3)cc2)cc(OC)c1`: the max activity is 11.5% [at 0.16 µM] (inactive).

As for `Cc1ccc(-c2nc3c(s2)CN(C(=O)Nc2ccccc2C)CC3)cc1`, the max activity was 18.7% (inactive).

Consider `COc1cccc(-c2nc3c(s2)CN(C(=O)Nc2ccc(OC)c(OC)c2)CC3)c1`, for which the max activity was 7.26% (inactive).

Take `Cc1ccc(-c2nc3c(s2)CN(C(=O)Nc2cccc(C)c2)CC3)cc1`: the max activity was 26.8% [at 10 µM] (inactive).

On to `COc1cccc(-c2nc3c(s2)CN(C(=O)Nc2ccc(C)c(C)c2)CC3)c1`, for which the max activity was 12.6% [at 2.6 µM] (inactive).

As for `COc1ccc(-c2nc3c(s2)CN(C(=O)Nc2cc(C)cc(C)c2)CC3)cc1`, the max activity was 17.7% (inactive).

For the compound `COc1ccc(-c2nc3c(s2)CN(C(=O)Nc2ccc(C)cc2C)CC3)cc1`, the max activity is 24.8% (inactive).

On to `Cc1nc(CCNC(=O)C2CCN(S(=O)(=O)c3ccc(F)c(F)c3)CC2)cs1`, for which the max activity is 10.4% [at 5 µM] (inactive).

In the case of `Cc1ccc2c(c1C)-n1cccc1C1(CCN(C(=O)c3cccc(F)c3)CC1)N2`, the max activity was -11.1% [at 0.35 µM] (inactive).

Regarding `O=C(NCc1cccnc1)C1CCN(Cc2cc3ccccc3n2Cc2ccccc2Cl)CC1`, the max activity was -4.69% [at 1.35 µM] (inactive).

On to `O=C(NCCN1CCCC1)C1CCN(Cc2cc3ccccc3n2Cc2ccccc2Cl)CC1`, for which the max activity was 6.81% (inactive).

Regarding `Cc1ccccc1Cn1c(CN2CCC(C(=O)NCCC(C)N3CCCC3)CC2)cc2ccccc21` (stereo not drawn), the max activity is 15.2% [at 0.16 µM] (inactive).

In the case of `O=C(Nc1ccc(-c2nc(-c3ccccc3)co2)cc1)Nc1ccccc1F`, the max activity is 103% (inactive).

As for `COc1ccc(Cl)cc1NC(=O)N1CCc2nc(-c3ccccc3)sc2C1`, the max activity is -14.8% [at 0.35 µM] (inactive).

Take `CN(Cc1ccccn1)C(=O)C1=NOC2(CCN(S(=O)(=O)c3cccc(F)c3)C2)C1` (stereo not drawn): the max activity is 23.5% [at 10 µM] (inactive).

Turning to `Cc1ccc(-c2coc(-c3ccc(NC(=O)Nc4ccc(F)c(Cl)c4)cc3)n2)cc1`, the max activity was 49.3% (inactive).

Turning to `CCc1c(C)sc2c1CCN(Cc1nc(-c3ccc(C(C)C)cc3)oc1C)C2c1ccccc1` (stereo not drawn), the max activity was 9.71% (inactive).

For the compound `Cc1ccccc1C(=O)Nc1cnc(N2CCC(C(N)=O)(N3CCCCC3)CC2)c(C(=O)O)c1`, the max activity was -6.96% [at 1.35 µM] (inactive).

Consider `CCc1ccc(S(=O)(=O)N2CCC3(CC2)NCCN=C3NCc2ccc(Cl)cc2)cc1`, for which the max activity was 17.4% [at 10 µM] (inactive).

As to `CCc1ccc(S(=O)(=O)N2CCC3(CC2)NCCN=C3NCc2cc(F)cc(F)c2)cc1`, the max activity was 16.8% (inactive).

Take `CC(C)Cc1ccc(S(=O)(=O)N2CCC3(CC2)NCCN=C3NCc2cccc(F)c2)cc1`: the max activity was 16.8% [at 10 µM] (inactive).

Take `Cc1cnn(C(C)C(=O)N2CCc3[nH]nc(-c4ccc(F)c(F)c4)c3C2)c1` (stereo not drawn): the max activity was 11.2% (inactive).

As for `Cc1ccc(-c2coc(-c3ccc(NC(=O)Nc4ccccc4Cl)cc3)n2)cc1`, the max activity was 13.9% [at 0.16 µM] (inactive).

On to `COC(=O)C1CCN(S(=O)(=O)c2cc3c4c(c2)CCC(=O)N4CCC3)CC1`, for which the max activity was 9.1% [at 1.35 µM] (inactive).

Regarding `CCOc1ccc(-c2nc3c(s2)CN(S(=O)(=O)c2cc(C)cc(C)c2)CC3)cc1`, the max activity was -12.1% [at 2.6 µM] (inactive).

With `COc1ccc(-c2nc(NCc3cccc(Cl)c3)c3ccccc3n2)cc1`, the max activity was -12% [at 0.35 µM] (inactive).

Take `CCc1c(C)sc2c1CCN(Cc1nc(-c3ccc(Cl)cc3)oc1C)C2c1ccccc1` (stereo not drawn): the max activity was 38.9% [at 10 µM] (inactive).

Consider `CCc1ccccc1NC(=O)N1CCc2nc(-c3ccc(C)cc3)sc2C1`, for which the max activity was -16.8% (inactive).
